Assay outcomes deposited in PubChem by Broad Institute.
This is one part of a sample in which hits are shown more often than they occur.
IDE exosite inh – displaces the probe from the exo-site of human IDE; P14735; purified IDE, FL-6b probe fluorescence polarization; hits give low values; z-score at 20 µM; 6.3% of 17,000 active; AID 1259349;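 active = z-score of -3 or lower, meaning strong loss of probe binding signal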;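 also: His-tagged human IDE residues 42-1019 made in E. coli with 30 nM FL-6b probe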
* hit, by the source's call.

How did Cc1cccc(-c2ccc([C@@H]3[C@H]4CN(CCC(F)(F)F)CCCCN4[C@H]3CO)cc2)c1 do in these assays?
IDE exosite inh: -0.049

What do the screens show for `CC(C)NC(=O)N1CCCCN2[C@H](CO)[C@H](c3ccc(Br)cc3)[C@@H]2C1`?
IDE exosite inh: 2.4

How did COc1ccc(-c2ccc([C@@H]3[C@@H](CO)N(C(=O)c4cccc(F)c4)[C@H]3C#N)cc2)cc1 do in these assays?
IDE exosite inh: 11

Results for CN(C)CC#Cc1ccc([C@H]2[C@H](CO)N3CCCCN(CC4CCOCC4)C[C@@H]23)cc1 ?
IDE exosite inh: 1.8

What do the screens show for `COCC(=O)N1CC(=O)N2[C@H](C1)[C@@H](c1ccc(C#Cc3cccnc3)cc1)[C@@H]2CO`?
IDE exosite inh: -0.066

Results for O=C(NC1CCCC1)N1CCCCN2[C@@H](CO)[C@@H](c3ccc(/C=C/c4ccccc4)cc3)[C@@H]2C1 ?
IDE exosite inh: -8.4*

What do the screens show for `O=C(c1ccccn1)N1CC2(C1)[C@H](c1ccccc1)[C@@H](CO)N2C(=O)C1CCCCC1`?
IDE exosite inh: -0.62

What do the screens show for `CC(=O)N1CCCCN2[C@H](CO)[C@@H](c3ccc(-c4cccc(C(=O)N(C)C)c4)cc3)[C@@H]2C1`?
IDE exosite inh: 0.86

What do the screens show for `COc1ccccc1-c1ccc([C@@H]2[C@H]3CN(C(=O)NC4CCCC4)CCCCN3[C@H]2CO)cc1`?
IDE exosite inh: -12*

Results for COc1ccc(-c2ccc([C@H]3[C@H]4CN(C(=O)NC(C)C)CCCCN4[C@H]3CO)cc2)cc1 ?
IDE exosite inh: -11*

What do the screens show for `COc1ccccc1-c1ccccc1[C@H]1[C@@H](C#N)N(C(=O)C2CCOCC2)[C@H]1CO`?
IDE exosite inh: -0.28

How did O=C(CN1CCOCC1)N1CCCCN2[C@H](CO)[C@H](c3ccc(-c4ccccc4)cc3)[C@H]2C1 do in these assays?
IDE exosite inh: -2.1

How did COc1ccc(C#Cc2ccc([C@@H]3[C@H](CO)N4C(=O)CN(C(=O)C5CCOCC5)C[C@@H]34)cc2)cc1 do in these assays?
IDE exosite inh: 3.3

How did O=C(C[C@@H]1CC[C@H]2[C@@H](COC[C@H](O)CN2Cc2ccc(Oc3ccccc3)cc2)O1)N1CCN(c2ccccc2)CC1 do in these assays?
IDE exosite inh: 0.77

Results for C[C@H]1CCCCO[C@H](CN(C)CC2CC2)[C@@H](C)CN([C@@H](C)CO)C(=O)c2cc(NC(=O)c3ccccc3)ccc2O1 ?
IDE exosite inh: 1.2

What do the screens show for `C/C=C/c1ccc([C@H]2[C@@H](CO)N3CCCCN(S(=O)(=O)c4ccc(F)cc4)C[C@@H]23)cc1`?
IDE exosite inh: 1.5

What do the screens show for `N#C[C@@H]1[C@@H](c2ccc(C#Cc3ccccc3F)cc2)[C@H](CO)N1C(=O)C1CCC1`?
IDE exosite inh: 1

What do the screens show for `CCC(=O)N1[C@H](CO)[C@@H](c2ccccc2)[C@H]1CN(C)C(=O)CN1CCOCC1`?
IDE exosite inh: -0.26

What do the screens show for `CCS(=O)(=O)N1[C@H](CO)[C@H](c2ccc(C#CC(C)C)cc2)[C@@H]1C#N`?
IDE exosite inh: 4.5

How did O=C1CN(Cc2ccccc2)C[C@@H]2[C@@H](c3ccc(Br)cc3)[C@H](CO)N12 do in these assays?
IDE exosite inh: 2.5

How did COc1ccccc1C#Cc1ccc([C@H]2[C@@H](CO)N(C(=O)C3CCCCC3)[C@H]2C#N)cc1 do in these assays?
IDE exosite inh: -5.1*

What do the screens show for `CC(C)NC(=O)N1CCCCN2[C@H](C1)[C@H](c1ccc(C#C[C@@H](C)O)cc1)[C@@H]2CO`?
IDE exosite inh: 1.2

What do the screens show for `Cc1cccc(-c2ccc([C@@H]3[C@H](CO)N4CCCCN(S(=O)(=O)c5cn(C)cn5)C[C@@H]34)cc2)c1`?
IDE exosite inh: -20*

Results for C[C@H](NC(=O)C[C@@H]1C=C[C@@H](NC(=O)c2cccnc2)[C@H](CO)O1)c1ccccc1 ?
IDE exosite inh: 0.96

Results for COCC(=O)NC[C@@H]1N[C@@H](CO)[C@H]1c1ccc(C2=CCCCC2)cc1 ?
IDE exosite inh: 1.9

How did CC(=O)N(C[C@H]1N[C@H](CO)[C@@H]1c1ccc(-c2ccccc2)cc1)C(C)C do in these assays?
IDE exosite inh: 4.2

What do the screens show for `Cc1ccccc1-c1ccc(C2[C@H]3CNC[C@@H]2N3S(=O)(=O)c2ccccc2)cc1` (stereo partly drawn)?
IDE exosite inh: -1.5

How did CCC(=O)N1[C@H](CO)[C@H](c2ccc(-c3ccccc3OC)cc2)[C@H]1CNC(C)=O do in these assays?
IDE exosite inh: -8.2*

How did C[C@@H]1CN([C@@H](C)CO)C(=O)c2cc(NC(=O)Nc3cccc4ccccc34)ccc2O[C@@H](C)CCCCO[C@H]1CN(C)Cc1ccc(C(F)(F)F)cc1 do in these assays?
IDE exosite inh: 0.36

How did COc1ccccc1-c1ccc([C@H]2[C@@H](C#N)N(C(=O)C3CC3)[C@@H]2CO)cc1 do in these assays?
IDE exosite inh: -3.2*

Results for COc1cccc(CNC(=O)C[C@@H]2CC[C@@H]3[C@H](COc4ccc(NC(=O)c5cccs5)cc4C(=O)N3C)O2)c1 ?
IDE exosite inh: -0.68
